Experimental data taken from the supplement of paper PMC6555819.

Columns and labels:
Assay in all cases: PBM binding z-score (relative to random genomic background probes); higher = stronger binding; sequences stand for … in GC…GCGATTGACAGCGTAGAATGAAGG
[1] = tested on: PPARg:RXRa DBDmut IVT, anti-RXR (DBD mutation: RXRa K156A/R161A, NR concentration 270 nM, RXRa partner concentration 90 nM)
Outline: (§1)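 On custom Agilent 4×180K arrays, double-stranded probes with 34-nt variable regions carried direct-repeat seeds, single-nucleotide variants, half-site ablations or random human genomic background. Ligand-free nuclear receptor dimers were applied for 1 h, and binding was read with antibodies against each partner (one per run). Binding z-scores come from regression-normalized fluorescence, with the random background probes as reference.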

[2] = tested on: PPARg:RXRa IVT, anti-PPARg (NR concentration 270 nM, RXRa partner concentration 90 nM)
Outline: as §1

[3] = tested on: PPARg DBDmut:RXRa IVT, anti-PPARg (DBD mutation: PPARg1 K132A/R137A, NR concentration 270 nM, RXRa partner concentration 90 nM)
Outline: as §1

[4] = tested on: PPARg DBDmut IVT, anti-PPARg (DBD mutation: PPARg1 K132A/R137A, NR concentration 270 nM)
Outline: as §1

[5] = tested on: PPARg homodimer (NR concentration 180 nM)
Outline: as §1

[6] = tested on: PXR:RXRa (NR concentration 270 nM, RXRa partner concentration 90 nM)
Outline: as §1

[7] = tested on: PXR homodimer (NR concentration 270 nM)
Outline: as §1

[8] = tested on: RARa:RXR (NR concentration 270 nM, RXRa partner concentration 90 nM)
Outline: as §1

[9] = tested on: RARa homodimer (NR concentration 270 nM)
Outline: as §1

[10] = tested on: RARb:RXRa (NR concentration 270 nM, RXRa partner concentration 90 nM)
Outline: as §1

| Sequence | PBM binding z-score [1] | PBM binding z-score [2] | PBM binding z-score [3] | PBM binding z-score [4] | PBM binding z-score [5] | PBM binding z-score [6] | PBM binding z-score [7] | PBM binding z-score [8] | PBM binding z-score [9] | PBM binding z-score [10] |
| --- | --- | --- | --- | --- | --- | --- | --- | --- | --- | --- |
| AATACAGGGTCATCGTAGGCCAGAGCACGCACAG | 2.92 | 4.29 | 2.99 | 0.869 | 3.33 | 4.96 | 0.778 | 5.48 | 0.827 | 4.21 |
| GCTTGTAAATCAAGGTTAAGAAAGACTAAGCTAA | 0.268 | 0.664 | -0.64 | 0.161 | 0.00597 | 0.564 | -0.123 | 1.05 | -0.0975 | 0.808 |
| CTCGAAAGGTCGTGCTCAGGTGAGTATCCCAAAC | 0.866 | 1.8 | 0.243 | -0.461 | 1.25 | 3.1 | 0.327 | 3.67 | -0.0794 | 3.83 |
| CCTCGGAGGACAGAAGGTCAGAGTTGTCCGCTTT | 0.283 | 0.171 | -1.27 | -1.42 | 0.997 | 1.77 | -0.24 | 2 | 0.0194 | 3.16 |
| ATATGCAGGTTACATCCGGGTCATTCAGGCTATG | 3.86 | 4.01 | 0.813 | 1.04 | 1.59 | 3.71 | 1.94 | 3.45 | 0.262 | 2.34 |
| ACTACAGGGTCACTAGGCCAGAGTAGGTACGAAT | 3.3 | 5.46 | 1.45 | 0.752 | 2.24 | 2.67 | 0.0574 | 3.53 | 0.377 | 4.19 |
| AGAACGAGGGCACGCTGAGTTAATAGCAGAGTAG | 4.13 | 3.9 | -0.114 | 0.0711 | 0.0693 | 1.38 | -0.237 | 0.718 | -0.564 | 2.52 |
| ACTTACGGGTCAACGAGGTTATACCACGCGTATA | 3.73 | 3.99 | 1.8 | 1.74 | 2.9 | 5.43 | 4.36 | 5.72 | 1.26 | 4.34 |
| ATCGGAAGGTCGACGAGGTGAGTATACACCGTTT | -0.35 | 0.996 | 0.22 | -0.4 | 0.248 | 1.38 | -0.0622 | 1.66 | -0.26 | 2.51 |
| GCTGCTAGGTCAACTGATGGTCAGATAAAGCTCG | 4.95 | 4.14 | -0.121 | 0.186 | 2.79 | 1.8 | -0.238 | 3.42 | -0.022 | 4.22 |
| TCGAGTAGGTTAGGCGCATTCAGAATGGCGTCGA | 1.8 | 0.832 | -1.24 | -1.21 | -1.2 | -0.58 | -0.715 | -0.497 | -1.02 | 0.105 |
| CCTACTGGGCCATCAGGTCACTGATATCAACGTT | 4.97 | 5.45 | -0.0281 | -0.141 | 0.904 | 1.44 | 0.0492 | 1.94 | -0.142 | 2.33 |
| ACTTACGAGTCAACGAGGTTATAGCACGCGTATA | -0.235 | 0.267 | 1.03 | 0.64 | 0.175 | 1.51 | 0.513 | 1.68 | -0.00172 | 0.738 |
| GCTAGCAGGCCATTTGGGTCCCTCAATGACGGGC | -0.0266 | -0.343 | -1.53 | -1.41 | -1.41 | -0.687 | -1.15 | -0.731 | -1.25 | -0.116 |
| ATATGTAGGTTAGATCCGGGTCATTCAGGCTATG | 6.3 | 6.32 | 1.34 | 0.983 | 1.65 | 3.1 | 1.25 | 3.08 | 1.01 | 2.03 |
| AGAGACAGGTGATGAAGGTAACTCAGGCTATCAT | -0.111 | 0.416 | 0.748 | 0.187 | 0.847 | 0.283 | 0.671 | 0.263 | 1.15 | 0.706 |
| CCTACTGGGCCATTCAGAGGTCATTGAGCATATG | 4 | 4.21 | 0.182 | -0.178 | 2.75 | 4.88 | 2.54 | 4.74 | 0.462 | 3.14 |
| CGTCCAAGGTCAGCAGGTTAGTGAAAGCGACGTG | 2.23 | 2.41 | -0.261 | -0.686 | 3.19 | 2.75 | 0.49 | 3.24 | 0.634 | 4.85 |
| ATCTCTAGGTATCCAAGTTCAGTGAATGCCGAAC | 0.377 | 0.859 | 0.495 | 0.766 | 1.01 | 1.5 | 1.56 | 0.618 | 0.883 | 0.966 |
| CGTCAACGTTCAAGGTAACGTAACAGAAAGCAGC | -0.333 | 0.375 | -0.0516 | -0.229 | -0.442 | -0.292 | -0.379 | -0.0345 | -0.412 | 0.89 |
| TCTTGTCGATCAGCAGGTTAAGAAAGCTGGCCAA | 1.61 | 0.358 | -0.732 | 0.173 | 0.131 | 0.254 | -0.436 | 0.75 | -0.254 | 0.466 |
| CAAACTAGGTCGAGGTCAAAGTCGGTTTGTGCCA | 6.55 | 6.77 | 0.51 | 0.375 | 1.85 | 5.34 | 2.29 | 4.71 | 0.547 | 4.28 |
| CAAACTACGTCAAGGTCAAAGTCGGTTTGTGCCA | 0.822 | 1.93 | 0.681 | 0.932 | 2.33 | 4.63 | 2.94 | 4.28 | 0.409 | 4.04 |
| TCTATTTGTTGATTAGGGCAACCGAAACAGCGGA | 1.93 | 1.79 | 1.53 | 1.99 | 1.59 | 0.675 | 0.358 | 0.837 | 1.13 | 1.09 |
